Experiment [1] can be described thus: qHTS assay to identify small molecule antagonists of the thyroid receptor (TR) signaling pathway - cell viability counter screen (AID 743064). Also: nearly all actives have a fitted effect of over 50% in size. Also: potency is read from the fitted curve at half-maximal effect. In short, it runs like this:
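GH3.TRE-Luc rat pituitary cells dosed after 4 hr plating, co-stimulated with T3 at 1 nM final, incubated 23.5 h at 37 C. Viability measured in the same wells by CellTiter-Fluor fluorescence after 30 min further at 37 C.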
For orientation: In qHTS, concentration-response curves come from the screen itself.

A short description of experiment [2]: qHTS assay to identify small molecule antagonists of the thyroid receptor (TR) signaling pathway (AID 743065). Also: nearly all actives have a fitted effect of over 55% in size. Also: potency is read from the fitted curve at half-maximal effect. In short, it runs like this:
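GH3.TRE-Luc rat pituitary cells (two TREs driving luciferase) were dosed with compound, then stimulated with 1 nM T3 (final) for 23.5 h at 37 C. ONE-Glo luminescence was the read-out, with CellTiter-Fluor fluorescence as the cytotoxicity counter-screen.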

For experiment [3], the system named is thyroid hormone receptor (rat, GH3 cells). The experiment can be described thus: qHTS assay to identify small molecule agonists of the thyroid receptor (TR) signaling pathway (AID 743066; calls by dose curve).
Experiment [4] deals with Estrogen receptor (Homo sapiens) (UniProt P03372). The experiment can be described thus: qHTS assay to identify small molecule antagonists of the estrogen receptor alpha (ER-alpha) signaling pathway (AID 743069; active = well fitted curve in the direction sought with a large enough effect in the signal ratio in the repeat runs, not every such curve was filed as active; inconclusive = weak or mixed curves, or effect the other way; inactive = no such curve, though single readings can be large or run the other way; the % refers to the signal ratio; also: potency is read from the fitted curve at half-maximal effect). The procedure, abridged:
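In this cell-based reporter format, GripTite HEK293 cells harbouring ER-alpha-UAS-bla were grown overnight with 2% charcoal-stripped FBS, dosed with DMSO-dissolved compounds, then challenged with 17beta-estradiol. After 18 hr at 37C, beta-lactamase activity was detected by FRET fluorescence.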

Experiment [5] in a line: qHTS assay to identify small molecule antagonists of the estrogen receptor alpha (ER-alpha) signaling pathway - cell viability counter screen (AID 743074; calls by dose curve; also: nearly all actives have a fitted effect of over 45% in size).
Experiment [6] deals with Estrogen receptor (Homo sapiens) (UniProt P03372). The experiment can be described thus: qHTS assay to identify small molecule agonists of the estrogen receptor alpha (ER-alpha) signaling pathway (AID 743075; calls by dose curve).
For experiment [7] the target is unchanged. The experiment can be described thus: qHTS assay to identify small molecule agonists of the estrogen receptor alpha (ER-alpha) signaling pathway using the BG1 cell line (AID 743079). Also: nearly all actives have a fitted effect of over 20% in size.
A short description of experiment [8]: qHTS assay to identify small molecule antagonists of the estrogen receptor alpha (ER-alpha) signaling pathway using the BG1 cell line (AID 743080; calls by dose curve;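 also: BG1 cells stimulated with 17beta-estradiol alongside compound; series mostly up to about 70 µM; nearly all actives have a fitted effect of over 25% in size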). The procedure, abridged:
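BG1Luc4E2, endogenous ER-alpha, 4xERE-luc; 5 d charcoal-stripped FBS, phenol red free; 24 h plating; cpd + 17beta-estradiol 21.5 h, 37 C/5% CO2; CellTiter-Fluor viability 30 min, then ONE-Glo luciferase 30 min RT.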

Experiment [9] is described as follows: qHTS assay to identify small molecule antagonists of the estrogen receptor alpha (ER-alpha) signaling pathway using the BG1 cell line - cell viability counter screen (AID 743081).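 Also: compound given together with 17beta-estradiol as the ER stimulus; series mostly up to about 70 µM; nearly all actives have a fitted effect of over 45% in size.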
The target of a further experiment is Aromatase (Homo sapiens) (UniProt P11511). In words: qHTS assay to identify aromatase inhibitors (AID 743083). Also: nearly all actives have a fitted effect of over 55% in size. Also: potency is read from the fitted curve at half-maximal effect.
Experiment [10] in a line: qHTS assay to identify aromatase inhibitors - cell viability counter screen (AID 743084).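 Also: cells stimulated with testosterone during compound exposure; nearly all actives have a fitted effect of over 55% in size.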
Experiment [11] deals with Aryl hydrocarbon receptor (Homo sapiens) (UniProt P35869). In words: qHTS assay to identify small molecule that activate the aryl hydrocarbon receptor (AhR) signaling pathway (AID 743085).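 Also: HG2L7.5c1 human HepG2 liver cells with stably integrated DRE-driven firefly reporter; series mostly up to about 70 µM; nearly all actives have a fitted effect of over 15% in size.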 In short, it runs like this: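 HepG2 cells stably carrying a 20-DRE firefly luciferase reporter (HG2L7.5c1) treated with compound for 24 hr at 37C. Luciferase read by ONE-Glo luminescence, with CellTiter-Fluor viability read first.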

Experiment [12] can be described thus: qHTS assay for small molecule agonists of the antioxidant response element (ARE) signaling pathway - cell viability counter screen (AID 743203; calls by dose curve; also: nearly all actives have a fitted effect of over 55% in size; also: potency is read from the fitted curve at half-maximal effect). In short, it runs like this:
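ATP content via CellTiter-Glo luminescence served as the viability measure. Cells: ARE-bla HepG2, 2,000 per well. Exposure: 16 hrs, 37C/5% CO2.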

Experiment [13] can be described thus: qHTS assay for small molecule activators of the heat shock response signaling pathway - cell viability counter screen (AID 743209). Also: nearly all actives have a fitted effect of over 50% in size. In short, it runs like this:
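Compounds dissolved in DMSO were added to overnight-plated HSE-bla HeLa cells and left 5 h at 37 C. Cell viability was quantified by luminescence using CellTiter-Glo.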

A short description of experiment [14]: qHTS assay to identify small molecule that activate the aryl hydrocarbon receptor (AhR) signaling pathway - cell viability counter screen (AID 743086). Also: series mostly up to about 70 µM; nearly all actives have a fitted effect of over 45% in size. In short, it runs like this:
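HepG2-AhR-luc (HG2L7.5c1) cells, 4000/well, treated 24 h at 37 C with compound; viability measured as CellTiter-Fluor fluorescence after 30 min in the same wells as the luciferase read.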

The target in experiment [15] is Peroxisome proliferator-activated receptor gamma (Homo sapiens) (UniProt P37231). The experiment can be described thus: qHTS assay to identify small molecule antagonists of the peroxisome proliferator-activated receptor gamma (PPARg) signaling pathway (AID 743191; calls by dose curve; also: series mostly up to about 63 µM; nearly all actives have a fitted effect of over 30% in size). The procedure, abridged:
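GeneBLAzer PPARg UAS-bla HEK293H cells, 5 h post-plating, exposed to compounds 17 h at 37C. LiveBLAzer B/G FRET substrate added for 1 h at room temperature; beta-lactamase reporter read by fluorescence intensity.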

A short description of experiment [16]: qHTS assay to identify small molecule antagonists of the peroxisome proliferator-activated receptor gamma (PPARg) signaling pathway - cell viability counter screen (AID 743194). Also: nearly all actives have a fitted effect of over 55% in size. The following applies: Potency: co-treated with 50 nM rosiglitazone. In short, it runs like this:
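Cytotoxicity counter screen in PPARg-bla HEK293H cells, same wells as reporter assay. Compounds plus 50 nM rosiglitazone (final) for 17 h at 37 C, then viability read by CellTiter-Glo luminescence.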

Experiment [17] can be described thus: qHTS assay for small molecule agonists of the antioxidant response element (ARE) signaling pathway (AID 743202; active = well fitted activation curve with a large enough effect in the signal ratio in the repeat runs, not every such curve was filed as active; inconclusive = weak or mixed curves, or effect the other way; inactive = no such curve, though single readings can be large or run the other way; the % refers to the signal ratio). The procedure, abridged: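 HepG2 ARE-bla cells; 16 h treatment at 37 C; FRET-based beta-lactamase fluorescence read after 2 h substrate incubation at room temperature.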
For experiment [18], the target named is Peroxisome proliferator-activated receptor gamma (Homo sapiens) (UniProt P37231). In words: qHTS assay to identify small molecule agonists of the peroxisome proliferator-activated receptor gamma (PPARg) signaling pathway (AID 743094; active = well fitted activation curve with a large enough effect in the signal ratio in the repeat runs, not every such curve was filed as active; inconclusive = weak or mixed curves, or effect the other way; inactive = no such curve, though single readings can be large or run the other way; the % refers to the signal ratio). In short, it runs like this:
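Agonism was assessed in a beta-lactamase reporter system, HEK293H cells with a stably integrated UAS-bla construct under PPARg control; the 17 h treatment at 37C preceded a 1 h room-temperature FRET substrate read.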

A short description of experiment [19]: qHTS assay for small molecule activators of the heat shock response signaling pathway (AID 743210; active = well fitted activation curve with a large enough effect in the signal ratio in the repeat runs, with a control signal flat, not every such curve was filed as active; inconclusive = weak or mixed curves; the % refers to the signal ratio;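 also: HeLa cells with beta-lactamase reporter driven by heat shock elements; series mostly up to about 63 µM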). In short, it runs like this:
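Following overnight attachment, HSE-bla HeLa cells received test compounds for 5 h at 37 C; beta-lactamase activity was then detected via FRET substrate fluorescence.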

Values joined by “and” are separate entries in the source; they are usually repeats but may differ in a detail not shown here. Identical values can stand only once. Active and inactive are the calls of the source. Unless noted, calls follow the shape of the dose curve; as a rule, active = well fitted curve in the direction sought with a large enough effect in the repeat runs; inconclusive = weak or mixed curves; inactive = no such curve, though single readings can be large; an effect the other way counts as inactive or inconclusive.

Sequence of Peroxisome proliferator-activated receptor gamma (Homo sapiens) (P37231 whole entry, looked up): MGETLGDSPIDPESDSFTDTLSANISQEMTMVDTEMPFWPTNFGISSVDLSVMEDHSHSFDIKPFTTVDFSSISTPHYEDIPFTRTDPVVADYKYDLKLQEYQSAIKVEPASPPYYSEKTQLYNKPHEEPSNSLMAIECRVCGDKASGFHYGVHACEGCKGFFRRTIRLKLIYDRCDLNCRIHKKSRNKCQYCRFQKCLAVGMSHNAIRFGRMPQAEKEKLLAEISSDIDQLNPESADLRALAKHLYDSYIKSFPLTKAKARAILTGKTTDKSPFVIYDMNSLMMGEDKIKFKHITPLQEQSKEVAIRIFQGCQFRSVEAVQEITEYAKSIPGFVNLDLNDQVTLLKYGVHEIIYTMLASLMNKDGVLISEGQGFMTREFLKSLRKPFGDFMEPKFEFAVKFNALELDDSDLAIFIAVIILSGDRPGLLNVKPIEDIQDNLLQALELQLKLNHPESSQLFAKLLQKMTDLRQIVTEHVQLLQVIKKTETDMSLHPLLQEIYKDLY
Sequence of Aryl hydrocarbon receptor (Homo sapiens) (P35869 whole entry, looked up): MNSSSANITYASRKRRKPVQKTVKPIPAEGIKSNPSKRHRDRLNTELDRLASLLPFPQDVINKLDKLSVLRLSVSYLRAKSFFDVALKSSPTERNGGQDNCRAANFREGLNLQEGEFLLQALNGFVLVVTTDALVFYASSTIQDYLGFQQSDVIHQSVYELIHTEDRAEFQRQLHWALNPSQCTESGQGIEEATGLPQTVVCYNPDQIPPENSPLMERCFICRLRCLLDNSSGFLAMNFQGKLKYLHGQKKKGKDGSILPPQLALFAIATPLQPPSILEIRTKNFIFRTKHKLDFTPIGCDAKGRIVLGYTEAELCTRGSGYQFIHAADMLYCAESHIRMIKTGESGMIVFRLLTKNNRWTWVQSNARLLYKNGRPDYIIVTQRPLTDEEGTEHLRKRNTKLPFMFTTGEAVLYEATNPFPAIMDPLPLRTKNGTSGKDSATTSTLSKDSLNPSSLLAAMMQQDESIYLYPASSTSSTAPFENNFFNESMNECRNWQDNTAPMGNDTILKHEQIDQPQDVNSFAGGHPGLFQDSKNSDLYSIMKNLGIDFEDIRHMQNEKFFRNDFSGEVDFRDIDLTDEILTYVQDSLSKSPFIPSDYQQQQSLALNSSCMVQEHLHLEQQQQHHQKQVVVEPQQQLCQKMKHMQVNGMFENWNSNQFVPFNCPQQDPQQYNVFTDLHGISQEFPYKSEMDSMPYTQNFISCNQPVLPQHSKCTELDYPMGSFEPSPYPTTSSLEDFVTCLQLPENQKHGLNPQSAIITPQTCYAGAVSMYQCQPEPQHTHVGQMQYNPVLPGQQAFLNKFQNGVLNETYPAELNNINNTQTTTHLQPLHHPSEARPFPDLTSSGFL
Sequence of Aromatase (Homo sapiens) (P11511 whole entry, looked up): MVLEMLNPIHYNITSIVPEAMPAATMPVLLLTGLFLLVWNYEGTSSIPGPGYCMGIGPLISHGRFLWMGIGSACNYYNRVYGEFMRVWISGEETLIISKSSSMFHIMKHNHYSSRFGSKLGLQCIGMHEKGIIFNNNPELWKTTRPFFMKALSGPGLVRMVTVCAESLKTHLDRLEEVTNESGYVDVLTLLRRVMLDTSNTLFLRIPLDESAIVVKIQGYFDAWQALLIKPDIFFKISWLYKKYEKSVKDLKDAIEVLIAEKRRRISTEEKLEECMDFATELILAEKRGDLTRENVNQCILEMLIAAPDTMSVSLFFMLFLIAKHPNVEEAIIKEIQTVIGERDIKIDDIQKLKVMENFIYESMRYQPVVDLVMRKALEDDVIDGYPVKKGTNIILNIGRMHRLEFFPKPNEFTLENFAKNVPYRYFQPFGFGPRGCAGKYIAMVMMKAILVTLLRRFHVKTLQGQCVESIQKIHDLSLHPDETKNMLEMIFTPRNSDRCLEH
Sequence of Estrogen receptor (Homo sapiens) (P03372 whole entry, looked up): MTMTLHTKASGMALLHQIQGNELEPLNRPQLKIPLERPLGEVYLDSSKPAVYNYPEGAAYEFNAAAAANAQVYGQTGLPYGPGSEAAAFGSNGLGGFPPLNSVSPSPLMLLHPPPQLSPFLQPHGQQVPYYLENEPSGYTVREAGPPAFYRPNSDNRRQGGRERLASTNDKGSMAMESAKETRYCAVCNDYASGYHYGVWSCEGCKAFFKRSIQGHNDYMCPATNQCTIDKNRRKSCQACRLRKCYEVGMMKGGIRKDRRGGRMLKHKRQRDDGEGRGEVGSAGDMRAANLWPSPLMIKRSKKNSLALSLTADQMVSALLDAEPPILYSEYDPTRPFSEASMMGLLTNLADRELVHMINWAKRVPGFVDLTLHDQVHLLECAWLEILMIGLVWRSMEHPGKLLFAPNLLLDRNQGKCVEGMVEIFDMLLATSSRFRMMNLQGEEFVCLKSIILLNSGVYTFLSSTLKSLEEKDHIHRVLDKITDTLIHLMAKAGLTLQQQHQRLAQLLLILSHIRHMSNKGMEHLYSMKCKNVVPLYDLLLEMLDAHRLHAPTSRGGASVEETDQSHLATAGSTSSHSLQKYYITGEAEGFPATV

Consider `O=P(OCC(Br)CBr)(OCC(Br)CBr)OCC(Br)CBr` (configuration not stated), for which the Potency in [1] was 43.8 µM (active) and 51.7 µM (active); in [2], 27.7 µM (active) and 23.1 µM (active); in [4], 62.5 µM [inconclusive] (active) and 46.5 µM [inconclusive] (active); with Aromatase (Homo sapiens) it was 61.9 µM (active); in [12], 36.6 µM (active). In addition, the Potency entry in [3], in [5], in experiment [6], in experiment [7], in [8] and in experiment [9] was “inactive” each time. The Potency entry in experiment [10], in [11] and in experiment [13] was “inactive” in each case.

Regarding `CCCSP(=S)(OCC)Oc1ccc(SC)cc1` (configuration not stated), the Potency entry in experiment [1], in [2], in [3], in experiment [4], in experiment [5] and in [6] was “inactive” throughout. For the same molecule, the Potency entry (in experiment [7]; in experiment [8]; in experiment [9]; in the experiment with Aromatase (Homo sapiens); in experiment [10]; in experiment [14]) was “inactive” in each case. Moreover, the Potency entry in experiment [15], in experiment [16], in experiment [17] and in [12] was “inactive” in each case.

Regarding `Clc1ccccc1`, the Potency result in experiment [1], in [2], in experiment [3], in [4], in experiment [5] and in experiment [6] was “inactive” each time. Also, the Potency result (in [7]; in experiment [8]; in experiment [9]; with Aromatase (Homo sapiens); in experiment [10]; in experiment [14]) was “inactive” in each case. Moreover, the Potency entry in experiment [18], in [16], in experiment [17], in [12] and in experiment [19] was “inactive” in each case.

With `O=C(O)C(F)(F)C(F)(F)C(F)(F)C(F)(F)C(F)(F)F`, the Potency entry in experiment [1], in experiment [2], in experiment [3], in [4], in [5] and in [6] was “inactive” throughout. For the same molecule, the Potency entry (in [7]; in experiment [8]; in experiment [9]; with Aromatase (Homo sapiens); in experiment [11]; in [18]) was “inactive” each time. The Potency result in [16], in experiment [17], in [12] and in experiment [19] was “inactive” throughout.

In the case of `CCCC1CCCCN1` (configuration not stated), the Potency result in experiment [1], in experiment [2], in experiment [3], in experiment [4], in experiment [5] and in experiment [6] was “inactive” throughout. For the same molecule, the Potency entry (in [7]; in experiment [9]; in the experiment with Aromatase (Homo sapiens); in experiment [10]; in experiment [11]; in experiment [14]) was “inactive” in each case. In addition, the Potency result in experiment [18], in experiment [16], in [17], in [12], in [13] and in experiment [19] was “inactive” throughout.

Take `C=C(Cl)Cl`: the Potency result in experiment [1], in experiment [2], in [3], in [4], in experiment [5] and in [6] was “inactive” throughout. Moreover, the Potency result (in experiment [7]; in experiment [8]; in experiment [9]; with Aromatase (Homo sapiens); in [10]; in [14]) was “inactive” throughout. Further, the Potency result in [16], in experiment [17], in experiment [12] and in [19] was “inactive” each time.

`CCc1ccccc1N`: the Potency entry in experiment [1], in experiment [2], in experiment [3], in [4], in [5] and in experiment [6] was “inactive” throughout. Also, the Potency result (in experiment [7]; in experiment [8]; in experiment [9]; in the experiment with Aromatase (Homo sapiens); in [10]; in experiment [11]) was “inactive” each time. Besides, the Potency entry in experiment [14], in experiment [15], in experiment [12], in experiment [13] and in experiment [19] was “inactive” throughout.

For the molecule `C[C@H]1O[C@H](OC2[C@@H](O)[C@@H](O)C(O)[C@H](O)[C@H]2O)[C@@H](N)C[C@@H]1N=C(N)C(=O)O` (some centres not stated), the Potency result in [1], in experiment [2], in experiment [3], in [4], in [5] and in experiment [6] was “inactive” each time. Also, the Potency result (in [7]; in [8]; in experiment [9]; in the experiment with Aromatase (Homo sapiens); in experiment [10]; in experiment [14]) was “inactive” in each case. The Potency result in experiment [18], in [15], in [16], in experiment [17], in experiment [12] and in experiment [19] was “inactive” throughout.

The record behind these values is PubChem BioAssay (Tox21).
